# TDP1 inh = inhibitors of human tyrosyl-DNA phosphodiesterase TDP1 | AID 485290 | recombinant TDP1, AlphaScreen DNA substrate cleavage | Q9NUW8 | hit rate 0.28% among 350,000 | Potency, µM (highest dose often 130 µM), without a hit: at the highest dose activity change, negative = inhibition, usual class: inhibitors; further: potency means the concentration at half of the fitted maximal effect; nearly all actives have a fitted effect of over 40% in size
# Target sequence (Q9NUW8 whole entry, looked up): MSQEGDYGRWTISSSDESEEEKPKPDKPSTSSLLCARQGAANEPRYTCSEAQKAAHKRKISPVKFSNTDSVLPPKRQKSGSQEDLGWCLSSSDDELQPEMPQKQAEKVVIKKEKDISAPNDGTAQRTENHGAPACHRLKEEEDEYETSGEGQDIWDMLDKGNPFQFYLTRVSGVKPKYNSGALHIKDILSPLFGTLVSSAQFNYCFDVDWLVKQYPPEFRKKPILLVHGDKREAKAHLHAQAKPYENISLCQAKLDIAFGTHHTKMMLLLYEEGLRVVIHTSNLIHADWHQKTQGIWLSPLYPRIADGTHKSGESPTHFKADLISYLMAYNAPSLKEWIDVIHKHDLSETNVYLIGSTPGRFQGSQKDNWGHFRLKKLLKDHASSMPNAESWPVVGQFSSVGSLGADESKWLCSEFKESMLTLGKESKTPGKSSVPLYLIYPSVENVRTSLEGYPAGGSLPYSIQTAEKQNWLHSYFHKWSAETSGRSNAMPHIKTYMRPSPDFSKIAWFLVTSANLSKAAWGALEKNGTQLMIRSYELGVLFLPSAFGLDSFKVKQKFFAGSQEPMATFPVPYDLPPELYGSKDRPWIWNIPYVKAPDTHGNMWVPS
#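 Enzyme-compound mixtures sat 15 min at room temperature, followed by a 5 min reaction with 15 nM final substrate and 10 min with AlphaScreen beads. Recombinant human Tdp1 was used at 1 nM final.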
# Giardia kill = kills Giardia lamblia. Giardia lamblia trophozoite viability. activity change, % at 7.66 µM, hits read low. hit rate 0.15% among 340,000. AID 540267; in the data active means activity change below about -80%; inconclusive means between about -30% and that limit;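 further: parasites exposed to compound for two days anaerobically before the ATP read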
#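 Giardia lamblia trophozoites (100 cells/well) were incubated with compounds for 48 h at 37 deg C under anaerobic conditions. Viability was read as ATP content by one-step luminescence after 15-30 min at room temperature.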
# ELG1 repair inh = ELG1-dependent DNA repair inhibition | HEK293T ELG1-luciferase reporter, luminescence, 16 h; DNA damage induced by 5-fluorouridine | Potency, µM (highest dose often 46.1 µM), inactives show top-dose activity change, negative = inhibition, actives largely listed as inhibitors | hit rate 2.3% among 330,000; further: potency means the concentration at half of the fitted maximal effect; nearly all actives have a fitted effect of over 55% in size
#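 DMSO vehicle served as the neutral condition. Each well held 2,000 cells given 5-fluorouridine plus compound; after 16 hr at 37 °C/5% CO2, ONE-Glo was added and luciferase measured 30 min later.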
# DT40 TDP1 no CPT = qHTS for Inhibitors of human tyrosyl-DNA phosphodiesterase 1 (TDP1): qHTS in cells in absence of CPT; DT40 Tdp1-/- hTDP1 cells, no CPT, ATP luminescence, 48 h; Potency, µM (titrated, usually from 46.2 µM), without a hit: at the highest dose activity change, negative = growth inhibition, actives largely listed as inhibitors; hit rate 15% among 420,000; AID 686978, 2013; further: potency means the concentration at half of the fitted maximal effect; nearly all actives have a fitted effect of over 55% in size
#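 Readout: luminescence from CellTiter-Glo after 30 min in the dark at RT. Cells: DT40 Tdp1-/- with stable hTDP1, 400/well. Exposure: compounds alone, ≥48 hr, 37 °C.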
# IL1B secr inh = inhibitors of inflammasome signaling (IL-1 beta secretion). THP-1 LPS/ATP IL-1B secretion, AlphaLISA, 16 h; stronger effect = lower value. activity change, % at 57.5 µM. hit rate 4.7% among 360,000; in the data active means activity change below about -50%; inconclusive means mostly about -30% to -49%
#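 THP-1 cells pretreated 1 hr with compounds (up to 57.5 uM final), then stimulated with LPS (250 ng/mL final) plus ATP (1.25 mM final); secreted IL-1B measured by AlphaLISA after 16 hr, decreased signal indicating inhibition.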
# DT40 TDP1 CPT = growth inhibition of DT40 Tdp1-/-;hTDP1 cells with camptothecin (screen for TDP1 inhibitors) | chicken DT40 Tdp1-/-;hTDP1 cells + 20 nM CPT, ATP luminescence, 48 h | Potency, µM (highest dose often 46.2 µM), without a hit: at the highest dose activity change, negative = growth inhibition, actives largely listed as inhibitors | hit rate 12% among 420,000 | AID 686979; further: potency means the concentration at half of the fitted maximal effect; nearly all actives have a fitted effect of over 55% in size
#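 Chicken DT40 Tdp1-/- cells stably complemented with human TDP1 were seeded at 400 cells/well in medium containing 20 nM camptothecin, exposed to pin-transferred compounds, and grown at 37 °C for at least 48 hr. Viability was read as ATP luminescence.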
# Numbers without * were called inactive; ? = inconclusive; nt = no result shown; [ ] = remark or other dose. Sampled rows, rich in hits. Any-hit rate of the full collection: about 19%. Unless noted, the call rests on the fitted dose curve; in most records, active means well fitted curve in the direction sought with a large enough effect; inconclusive means small, poorly fitted or top-dose-only effect, or another doubt; inactive means no such curve, though single readings can be large; an effect the other way counts as inactive or inconclusive. On the % scale 0 is the no-effect control and ±100 the full control effect.
SMILES,TDP1 inh,Giardia kill,ELG1 repair inh,DT40 TDP1 no CPT,IL1B secr inh,DT40 TDP1 CPT
CC(C)CC(N)c1csc(Nc2ncccn2)n1 (centres undefined),nt,nt,nt,6.51µM*,-15.1,9.2µM*
CC(C)(C)OC(=O)NCC(=O)NNC(=O)c1nc2ccccc2[nH]1,0.8%,nt,nt,nt,nt,nt
CC1(Cc2ccccc2Cl)C(=O)Nc2ccc(OC(F)(F)F)cc21 (centres undefined),nt,nt,nt,?,-9.7,23.1µM*
COc1cccc(NC(=O)C2(C)CCN2CCc2ccccc2)c1 (centres undefined),nt,nt,nt,?,16.6,23.1µM*
COc1ccc(-c2cc(C(=O)Nc3cc(OC)c(OC)c(OC)c3)no2)cc1,nt,-16.2,3.3%,-20.6%,-13.7,?
Cc1ccc(CN2C(=O)c3ccccc3Sc3ccc(C(=O)OCc4ccco4)cc32)cc1,-0.6%,nt,nt,nt,nt,nt
CCCCCCC(=O)N1CCCC(c2nc(-c3cccc(OC)c3)no2)C1 (centres undefined),nt,42.0,-9.6%,?,-62.5*,0.2%
Cn1/c(=N/N=C/c2ccccn2)sc2ccccc21,9.8%,9.5,?,?,?,15.9%
O=C(COc1ccc(F)cc1)Nc1ccccc1OCc1cc(=O)n2ccccc2n1,5.4%,nt,nt,9.5%,nt,14.3%
O=C1/C(=C/c2cccs2)SC(=S)N1CCCC(=O)N(CCO)c1ccccc1,-6.1%,18.5,?,?,?,?
Nc1nc2ccccc2n1S(=O)(=O)c1ccc(Cl)cc1,nt,nt,nt,?,-15.9,?
COc1ccc(-c2noc(C3CCCN(C(=O)CCc4ccccc4)C3)n2)cc1 (centres undefined),2.1%,3.1,?,?,-22.0,17.8µM*
CCOc1cc(NC(=O)C2CCCCC2)c(OCC)cc1NC(=O)c1ccccn1,0.0%,19.4,?,1.64µM*,12.9,3.66µM*
Cc1cc(C)c2c(=O)cc(C(=O)NCc3ccccc3)oc2c1,nt,9.4,4.6%,-14.2%,29.9,3.7%
COc1ccc(N2CCN(C(=O)c3cc4c(=O)n(Cc5ccco5)ccc4nc3C)CC2)cc1,5.8%,nt,nt,?,nt,?
COc1cc(C(=O)C(=O)N2CCN(c3ccccc3)CC2)cc(OC)c1OC,nt,nt,nt,3.66µM*,40.1,3.66µM*
CC(C)(C)c1ccc(-n2ncc3c2CCCC3NC(=O)C2(C(N)=O)CC2)cc1 (centres undefined),0.5%,19.4,?,1.84µM*,?,5.8µM*
CCN(CC)CCOC(=O)c1ccc(NC(=O)c2ccc(Cl)c(S(=O)(=O)N3CCCCCC3)c2)cc1,3.6%,-22.5,?,?,-68.8*,20.6µM*
COc1ccc(CNC(=O)Nc2ccc3c(c2)N(C)C(=O)CS3)cc1,0.0%,-5.3,0.0%,?,0.1,?
COc1ccccc1C(=O)NNC(=S)NC(=O)c1sc2ccccc2c1Cl,9.4%,11.1,?,8.2µM*,5.8,14.6µM*
Brc1cc(Br)cc(CN2CCSCC2)c1,-4.1%,-20.0,2.9%,3.4%,16.4,-1.3%
Cc1cc(Oc2ccccc2)nc(SCC(=O)Nc2ccc(Cl)c(Cl)c2)n1,2.0%,-10.6,-32.8%,18.4µM*,-8.0,?
C(=Nc1cnc2ccccc2c1)c1ccnc2ccccc12,nt,nt,nt,2.82µM*,nt,2.82µM*
COc1ccc(CN(C)C(=O)c2ccncc2)c(OC)c1,2.0%,0.1,14.4%,-7.4%,26.0,-12.5%
CCC(=O)C1CCCN(C(=O)c2ccc3nc(-c4cccc(OC)c4)oc3c2)C1 (centres undefined),1.6%,-1.6,?,?,-15.3,?
SMILES,TDP1 inh,Giardia kill,ELG1 repair inh,DT40 TDP1 no CPT,IL1B secr inh,DT40 TDP1 CPT
COc1ccc(S(=O)(=O)N2CCN(C(=O)c3ccc([N+](=O)[O-])o3)CC2)cc1,44.7µM*,?,?,20.6µM*,-82.2*,10.3µM*
COc1ccc(-c2cc(NC=O)c3ncc(-c4ccc(C(C)=O)cc4)n3c2)cc1OC,nt,nt,nt,18.4µM*,-70.4*,16.4µM*
COc1ccccc1Nc1nc(N)nc(CN2CCN(c3ccccc3F)CC2)n1,10.3%,4.5,-13.1%,-16.6%,0.0,?
COc1ccc(S(=O)(=O)N(C)c2ccc(C(=O)N3CCCCC3)cc2)cc1,4.1%[56.1 µM],-15.1,?,14.6µM*,0.0,?
COc1cccc(CN(C)C(=O)CNC(=O)c2sc3ccccc3c2Cl)c1OC,-0.9%,0.2,-29.9%,?,-50.9*,?
Cc1ccc(C(=O)N(C)Cc2ccc(N3CCOCC3)cc2)cc1S(=O)(=O)NCc1ccccc1,3.2%,-1.6,20.6µM*,-13.0%,-19.9,?
COCCn1c(SCC(=O)N2CCCCC2)nc2c(c1=O)SC(C)C2 (centres undefined),4.9%,8.5,3.3%,-18.6%,-4.1,-8.7%
Cc1cc(Cl)ccc1OCCCC(=O)NCCN1C(=O)S/C(=C\c2cccnc2)C1=O,-1.8%,-0.7,?,16.4µM*,-53.5*,?
CCOc1ccc(NC(=O)c2ccccc2NS(=O)(=O)c2ccc(F)cc2)c([N+](=O)[O-])c1,5.8%,-13.6,-29.0%,?,?,23.1µM*
CN1CCN(c2ccc(Cl)cc2NC(=O)c2cc(=O)[nH]c3ccccc23)CC1,1.1%,0.3,20.7%,?,-18.3,?
OC1CN=C2CCCc3c2n(c2ccc(Cl)cc32)C1 (centres undefined),4.7%,20.0,-7.4%,-23.3%,?,-7.7%
C/C(CC1CC2=C(CC1(C)C)C(C)(C)CCC2)=N\NC(N)=S (centres undefined),6.6%,10.5,?,5.8µM*,-74.2*,6.51µM*
COC(=O)c1cc(CSc2nnc(-c3ccccc3)c(-c3ccccc3)n2)oc1C,8.2%,7.9,20.6µM*,20.6µM*,-16.2,23.1µM*
CCOc1ccccc1NC(=O)c1ccc(OCC)c([N+](=O)[O-])c1,5.6%,-4.2,1.5%,-29.4%,2.7,?

# Screens from PubChem.
